# High-throughput results deposited in PubChem by National Center for Advancing Translational Sciences (NCATS).
# Only some compounds are listed: those with a hit (about 1.3% of all), similar ones and a draw of the others.
# Akt phos inh: blocks phosphorylation of Akt; Neuro2A IGF-stimulated pAkt S473 HTRF, 20 min; active compounds read low; activity change, % for hits at 50 µM; 0.32% of 360,000 active; AID 651550; in the data active means activity change below about -80%; inconclusive means mostly about -51% to -80%
#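 Neuro2A cells (4,500/well, DMEM with 0.5% FBS) were treated with compound at a single 50 µM final concentration, stimulated with 6 nM IGF for 20 min at 37 °C, and lysed. Phospho-Akt Ser473 was read by HTRF as 665/615 ratio ×10^4.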
# CCT modulator: modulators of cytosolic chaperonin (CCT/TRiC) activity | AID 651819 | purified chaperonin ATPase assay, HTRF ADP detection, 30 min | 0.3% of 360,000 active | activity change, % (test concentration not listed), hits read low; in the data active means activity change below about -30%
#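 TRiC at 40 or 20 nM final (batch-dependent) in 30 mM Tris pH 7.4, 100 mM KCl, 5 mM MgCl2, 1 mM DTT, with compound at single 76 uM and 10 uM ATP, 30 min at 37 deg C. ADP detected by HTRF Transcreener, 665/615 ratio.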
# CtBP-E1A blk: blocks the CtBP interaction with E1A. 0.49% of 340,000 active. activity change, % (test concentration not listed). AlphaScreen GST-E1A/His-CtBP binding, 1536-well; active compounds read low
#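 GST-E1A and His-tagged CtBP (125 nM each as 5X stock) were preincubated with pin-transferred compound for 2 h at 37 °C in the dark, then glutathione donor and nickel acceptor beads were added for 1 h before AlphaScreen reading.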
# Six1-Eya2 blk: inhibitors of human Six1/Eya2 interaction; Q15475+O00167; AlphaScreen GST-Six1/His-Eya2 binding, biochemical; active compounds read low; activity change, % (no concentration beside the values); 0.56% of 360,000 active; AID 651725
# Target sequence (O00167 whole entry, looked up): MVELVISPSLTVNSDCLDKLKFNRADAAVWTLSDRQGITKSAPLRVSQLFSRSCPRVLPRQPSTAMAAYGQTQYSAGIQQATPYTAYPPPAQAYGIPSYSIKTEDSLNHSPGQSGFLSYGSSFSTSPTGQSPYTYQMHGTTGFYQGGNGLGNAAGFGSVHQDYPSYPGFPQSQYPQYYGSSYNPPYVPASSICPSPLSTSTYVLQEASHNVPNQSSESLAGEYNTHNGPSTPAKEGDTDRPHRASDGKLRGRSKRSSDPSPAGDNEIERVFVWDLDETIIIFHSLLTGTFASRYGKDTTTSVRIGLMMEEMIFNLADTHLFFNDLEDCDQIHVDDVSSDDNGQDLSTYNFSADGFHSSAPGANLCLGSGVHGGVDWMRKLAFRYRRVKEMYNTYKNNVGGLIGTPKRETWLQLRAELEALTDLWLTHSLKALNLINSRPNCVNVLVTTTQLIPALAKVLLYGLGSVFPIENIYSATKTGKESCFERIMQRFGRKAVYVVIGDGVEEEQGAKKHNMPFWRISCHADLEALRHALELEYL
# Target sequence (Q15475 whole entry, looked up): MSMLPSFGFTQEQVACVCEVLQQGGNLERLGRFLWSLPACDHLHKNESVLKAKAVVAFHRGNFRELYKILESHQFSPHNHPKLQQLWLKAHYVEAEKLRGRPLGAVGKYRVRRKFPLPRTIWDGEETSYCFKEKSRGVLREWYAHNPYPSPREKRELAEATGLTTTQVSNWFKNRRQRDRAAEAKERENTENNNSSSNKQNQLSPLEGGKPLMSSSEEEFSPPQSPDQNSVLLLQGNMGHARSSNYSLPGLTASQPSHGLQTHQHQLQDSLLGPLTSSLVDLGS
#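 AlphaScreen luminescence read after one hour at 37 °C in darkness. Pin-transferred compounds met GST-Six1 and His-Eya2 protein (5X stock 250 nM/500 nM) plus glutathione donor and Ni-chelate acceptor beads (5X, 50 ug/mL).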
# Starred values were filed as active, the others as inactive; i = inactive; u = inconclusive; x = not tested or not shown. Unless noted, no stated cut-off is given here; in the data, active means activity change below about -65%; inconclusive means mostly about -30% to -63%; inactive means weaker than that. On the % scale 0 is the no-effect control and ±100 the full control effect.
SMILES,Akt phos inh,CCT modulator,CtBP-E1A blk,Six1-Eya2 blk
CC(=O)C(=Nc1ccccc1Cl)NNc1ccc(Cl)cc1,i,0,u,-73*
COCCNC(=O)C[C@H]1C[C@H]2c3cc(NS(=O)(=O)c4ccc(F)cc4)ccc3O[C@H]2[C@H](CO)O1,i,2,5,-2
Cc1ccc(S(=O)(=O)N2CCN(C(=O)COC(=O)COc3ccc(Cl)cc3C)CC2)c(C)c1,i,-3,10,10
O=C(N/N=C/c1ccccn1)c1ccccc1,i,-3,u,u
Cc1ccc(-n2cnc3scc(-c4cccs4)c3c2=O)cc1,i,-1,6,8
COc1ccc(/C=C/C(=O)O)cc1,i,-1,1,5
O=C(NCCCCCCNC(=O)OCCO)OCCO,i,4,7,9
CC1(Oc2cccc(C#N)c2)CCN(Cc2csc3ccccc23)C1 (stereo not given),i,0,-25,9
COc1ccccc1N1CCN(Cc2ccc(O)c3ncccc23)CC1,i,0,-90*,-91*
CC1=NN(c2nc3ccccc3[nH]2)C(=O)C1Cc1ccccc1 (stereo not given),i,0,-81*,-91*
NC(=S)N/N=C/c1ccccc1OC(=O)/C=C/c1ccccc1,i,-2,-93*,u
CCS(=O)(=O)c1nc(S(=O)(=O)c2ccc(C)cc2)c(N2CC(C)CC(C)C2)s1 (stereo not given),i,-2,2,-3
CCOC(=O)c1nnc(-c2ccccc2)nc1Oc1ccc(Cl)cc1,-119%*,1,3,-1
COc1ccc(C2=C(Nc3ccc(F)cc3)c3ccccc3C2=O)cc1,-137%*,2,-1,0
COc1ccc(OC)c(NC(=O)C2(C)CCN2Cc2ccccc2Cl)c1 (stereo not given),i,0,-17,-19
O=C(N/N=C/c1c(O)ccc2ccccc12)c1[nH]ncc1Br,i,-1,-90*,-85*
CN1/C(=C\C(=S)NC(=O)c2ccc([N+](=O)[O-])cc2)C(C)(C)c2ccccc21,i,0,u,u
COc1cc(/C=N/NC(=S)Nc2cccc(S(=O)(=O)N(C)C)c2)cc(OC)c1O,i,0,5,-21
COc1ccc(/C=N/NC(=O)c2ccncc2)cc1Cn1nc([N+](=O)[O-])c(Br)c1C,i,-3,u,-69*
CC(O)(c1cccc(F)c1)c1nc(-c2ccccc2)cs1 (stereo not given),i,-1,7,-1
ONC(=NCc1ccccc1)c1ccccc1,i,-3,16,0
O=C(COC(=O)c1cc(-c2cccc3ccccc23)nc2ccccc12)NC1CCS(=O)(=O)C1 (stereo not given),i,-112*,0,-8
NC(c1csc(Nc2ccccn2)n1)c1ccccc1Cl (stereo not given),i,-1,-91*,-79*
Cc1ccc(OCCC(=O)NNC(=O)c2ccccc2F)cc1,i,1,4,1
CC(C)C(N)c1csc(Nc2ccc(C(=O)NCCCO)cn2)n1 (stereo not given),i,-1,-75*,u
SMILES,Akt phos inh,CCT modulator,CtBP-E1A blk,Six1-Eya2 blk
CCOc1cccc(/C(O)=C2/C(=O)C(=O)N(Cc3cccnc3)C2c2ccco2)c1 (stereo not given),-116%*,0,-7,2
Cc1cc(C(=O)N/N=C/c2cccs2)n[nH]1,i,-1,4,-6
c1ccc(-c2nc3ccccn3c2NC2CCCC2)nc1,i,-1,-67*,u
CCCc1nnc(SCC(=O)N2CCCC2)n1Cc1ccco1,i,-47*,1,4
CCC(CC)C(=O)OCC(=O)C1(O)CCC2C3CCC4=CC(=O)CCC4(C)C3C(O)CC21C (stereo not given),i,-2,5,-2
Cc1ccc(-c2ccnc(-c3ccc(O)cc3)n2)cc1,i,-38*,-1,-5
Cc1ccc(C(=O)NC(=S)NNC(=O)c2ccccc2O)cc1,i,-3,-2,-88*
CCCCOc1ccc(N2C(N)=NC(N)=NC23CCCCC3)cc1,i,2,x,6
CC(=O)c1c(OC(=O)c2ccc(C)cc2)c2ccccc2n1C,i,-3,3,0
Cc1c(NC(=O)c2ccc(C(C)(C)C)cc2)cccc1[N+](=O)[O-],i,0,12,0
CN(C)c1ccc(CNC(=O)C2(C)Cc3c(-c4cccc(C(F)(F)F)c4)ccnc3O2)cc1 (stereo not given),i,-3,u,u
O=C(NCc1ccccc1)C12CC3CC(CC(C3)C1)C2,i,-1,4,-1
Cc1ccc(NC(=O)CN(C)C(=O)C(C)OC(=O)CNC(=O)c2ccc(Cl)c([N+](=O)[O-])c2)cc1 (stereo not given),i,-77*,-4,0
O=C(NCc1ccncc1)C1CCN(S(=O)(=O)c2ccc(Cl)c(C(F)(F)F)c2)CC1,i,1,8,0
O=C(NNC(=O)c1cccs1)c1ccccn1,i,-2,u,-74*
O=C(N/N=C/c1cc(Br)ccc1O)C(c1ccncc1)N1CCOCC1 (stereo not given),i,-2,14,-89*
ON(CCc1ccccn1)CCc1ccccn1,i,-4,-24,u
NS(=O)(=O)c1ccc(NC(=O)COC(=O)c2ncc(Cl)c(Cl)c2Cl)cc1,i,0,6,-5
O=C(COc1ccc2ccc(=O)oc2c1)NCCCN1CCCC1=O,i,0,2,-1
CCCC(=O)NC(c1ccccc1)c1ccc2cccnc2c1O (stereo not given),i,0,-91*,-66*
Cc1ccc(C(=O)NNC(=S)NC(=O)c2ccccc2)cc1,i,-1,-24,-13
COc1cc2ccnc(C=NO)c2cc1OC,i,-3,-28,-86*
CCC(C)(C(=O)NC1CCCCC1)N(Cc1ccco1)C(=O)c1ccccn1 (stereo not given),-107%*,0,2,1
O=C1CC(N2CCN(c3nc4ccccc4s3)CC2)C(=O)N1Cc1cccs1 (stereo not given),-143%*,-1,-7,3
Cc1ccnc2nc(C(=O)NCc3ccccc3)nn12,i,2,-5,8
COc1ccc(OCC(=O)NNC(=O)c2cc3ccccc3o2)cc1,i,-67*,2,3
O=C(Nc1ccc2c(c1)nc1n2CCN(Cc2ccccc2)C1)NC1CCCCC1,-90%*,-3,-18,-13
O=C(NNC(=O)c1ccccc1Cl)c1cccs1,i,2,0,1
Cc1cc(S(=O)(=O)NC2CCCCC2)ccc1OCC(=O)N1CCOCC1,i,-67*,0,25
O=C(CSc1ccc2nnc(-c3cccnc3)n2n1)Nc1ccc(F)cc1F,i,-1,-69*,u
